Results taken from the supplement of paper PMC12669032.
Values without a mark were called inactive.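 The calls were made as follows: active = AUC reduced over 20% with Padj below 0.05 in at least 2 of 3 replicates; inactive = otherwise.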

Columns and labels:
Test in all cases: growth AUC relative to DMSO control (median of replicates) (fraction); higher = more growth (less inhibition), active = hit call of the paper
Details in all cases: 20 µM; 24 h
Akkermansia muciniphila = test system: Akkermansia muciniphila
Procedure, shortened: (§1)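 Gut bacterial monocultures were grown anaerobically at 37 °C in mGAM from a starting OD600 of 0.05 with 20 µM compound (1% DMSO), in round-bottom 96-well plates under pierced gas-permeable seals, and OD600 was read hourly for 24 h. With the minimum OD set to 0, area under the growth curve was normalised to the plate median of solvent-only wells, or to row and column medians on the industrial chemical plate. Each value is the median of three biological replicates grown on separate days.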

Bacteroides caccae = test system: Bacteroides caccae
Procedure, shortened: as §1

Bacteroides clarus = test system: Bacteroides clarus
Procedure, shortened: as §1

Bacteroides dorei = test system: Bacteroides dorei
Procedure, shortened: as §1

Bacteroides stercoris = test system: Bacteroides stercoris
Procedure, shortened: as §1

[1] = test system: Bacteroides thetaiotaomicron
Procedure, shortened: as §1

Bacteroides uniformis = test system: Bacteroides uniformis
Procedure, shortened: as §1

[2] = test system: Bifidobacterium longum subsp. longum
Procedure, shortened: as §1

Clostridium difficile = test system: Clostridium difficile
Procedure, shortened: as §1

Collinsella aerofaciens = test system: Collinsella aerofaciens
Procedure, shortened: as §1

Coprococcus comes = test system: Coprococcus comes
Procedure, shortened: as §1

Escherichia coli ED1a = test system: Escherichia coli ED1a
Procedure, shortened: as §1

Escherichia coli IAI1 = test system: Escherichia coli IAI1
Procedure, shortened: as §1

Eubacterium rectale = test system: Eubacterium rectale
Procedure, shortened: as §1

[3] = test system: Fusobacterium nucleatum subsp. animalis
Procedure, shortened: as §1

Lactobacillus gasseri = test system: Lactobacillus gasseri
Procedure, shortened: as §1

Lactobacillus paracasei = test system: Lactobacillus paracasei
Procedure, shortened: as §1

Odoribacter splanchnicus = test system: Odoribacter splanchnicus
Procedure, shortened: as §1

[4] = test system: Parabacteroides distasonis
Procedure, shortened: as §1

Parabacteroides merdae = test system: Parabacteroides merdae
Procedure, shortened: as §1

SMILES	growth AUC (Akkermansia muciniphila)	growth AUC (Bacteroides caccae)	growth AUC (Bacteroides clarus)	growth AUC (Bacteroides dorei)	growth AUC (Bacteroides stercoris)	growth AUC [1]	growth AUC (Bacteroides uniformis)	growth AUC [2]	growth AUC (Clostridium difficile)	growth AUC (Collinsella aerofaciens)	growth AUC (Coprococcus comes)	growth AUC (Escherichia coli ED1a)	growth AUC (Escherichia coli IAI1)	growth AUC (Eubacterium rectale)	growth AUC [3]	growth AUC (Lactobacillus gasseri)	growth AUC (Lactobacillus paracasei)	growth AUC (Odoribacter splanchnicus)	growth AUC [4]	growth AUC (Parabacteroides merdae)
Cc1ccccc1[N+](=O)[O-]	1	0.996	1	1.02	1.01	1.01	0.995	0.991	1	1	1	0.997	0.992	1	1.03	1.02	0.999	0.994	1.06	0.995
CNC(=O)O/N=C/C(C)(C)SC	0.909	1.03	0.993	1.03	0.943	0.987	1.01	0.957	0.979	1.04	1.01	1.01	1.03	0.966	0.939	1.12	0.99	1	1.03	0.961
CCOP(=S)(OCC)OP(=S)(OCC)OCC	0.981	0.986	0.953	0.993	1.02	0.956	0.988	1.01	0.986	1.02	0.985	0.968	0.979	0.928	1.04	1.23	1.04	0.98	1.02	0.984
OC(c1ccc(Cl)cc1)(c1cncnc1)c1ccccc1Cl (stereo not given)	0.992	0.89	0.887	0.893	0.686	0.503 (active)	0.632 (active)	0.921	1.01	0.984	0.987	0.991	0.973	1.14	1.01	0.922	1.12	0.611	0.886	0.299 (active)
COP(=S)(OC)SCN1C(=O)c2ccccc2C1=O	0.901	0.971	0.966	1	0.97	0.978	0.975	0.951	0.94	0.965	1	1	0.991	0.967	0.947	1.11	0.986	0.968	0.982	0.988
COP1(=S)OCc2ccccc2O1 (stereo not given)	1.01	0.973	0.979	0.999	1.02	0.993	0.986	0.972	0.97	1.04	1	0.991	1	1.08	1.12	0.945	0.997	1.04	1.05	0.999
CON(C)C(=O)Nc1ccc(Br)cc1	0.941	1.01	0.988	0.992	1.16	1.02	0.993	1.18	0.952	1.1	1.05	1.02	1	1.02	1.07	1.15	1.02	1.01	0.983	1.01
CC(C)C(C(=O)OC(C#N)c1cccc(Oc2ccccc2)c1)c1ccc(Cl)cc1 (stereo not given)	0.88	0.977	1	0.935	1.1	1.02	0.986	0.765	1.01	0.903	1	1.01	0.963	0.901	1.02	0.9	1.11	0.893	1.01	0.974
